According to PubChem BioAssay (EPA / NIEHS):
Results filed as inconclusive are left out. The source made the active and inactive calls. How the source made its calls: active means hit-call score of the fitted dose curve at least 0.9, where 1 is the maximum; inconclusive means response in the unintended direction; inactive means score below 0.9.

molecular target: Adra2b (gene 24174) (UniProt P19328); experiment: NVS_GPCR_rmAdra2B: NovaScreen (NVS) G Protein-Coupled Receptor Assay for hybird cells Adrenergic, Alpha 2B Receptor (Adra2B) (AID 2283306)
Sequence (P19328 whole entry, looked up): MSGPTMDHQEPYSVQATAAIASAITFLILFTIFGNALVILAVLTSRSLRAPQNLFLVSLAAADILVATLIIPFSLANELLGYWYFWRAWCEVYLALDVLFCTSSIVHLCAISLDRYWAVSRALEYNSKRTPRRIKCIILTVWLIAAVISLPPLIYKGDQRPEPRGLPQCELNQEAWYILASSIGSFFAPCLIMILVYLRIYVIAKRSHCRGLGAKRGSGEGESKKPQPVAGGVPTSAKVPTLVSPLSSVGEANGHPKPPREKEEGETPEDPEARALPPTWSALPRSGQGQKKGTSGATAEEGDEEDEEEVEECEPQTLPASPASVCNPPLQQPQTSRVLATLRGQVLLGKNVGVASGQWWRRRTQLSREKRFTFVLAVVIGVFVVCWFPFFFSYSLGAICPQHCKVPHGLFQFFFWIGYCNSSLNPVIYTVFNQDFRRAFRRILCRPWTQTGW
Experimental: NVS_GPCR_rmAdra2B is a biochemical, single-readout assay that uses extracted gene-proteins from neuroglioma/blastoma hybrid cells in a tissue-based cell-free assay. Measurements were taken 1 hour after chemical dosing in a 48-well plate.NVS_GPCR_rmAdra2B is one of one assay component(s) measured or calculated from the NVS_GPCR_rmAdra2B assay. It is designed to make measurements of radioligand binding, a form of binding reporter, as detected with scintillation counting signals by Filter-based radiodetection technology.Data from the assay component NVS_GPCR_rmAdra2B was analyzed into 1 assay endpoint. This assay endpoint, NVS_GPCR_rmAdra2B, was analyzed in the positive analysis fitting direction relative to DMSO as the negative control and baseline of activity. Using a type of binding reporter, loss-of-signal activity can be used to understand changes in the binding as they relate to the gene Adra2b. Furthermore, this assay endpoint can be referred to as a primary readout, because the performed assay has only produced 1 assay endpoint. To generalize the intended target to other relatable targets, this assay endpoint is annotated to the gpcr intended target family, where the subfamily is rhodopsin-like receptor.
Binding assays used specific radioligands (tritiated, iodinated) with non-radioactive competitive displacement ligands in agonist or antagonist protocols (as indicated) and various reference compounds and inhibitors to titrate specific binding to receptors and transporters. Most enzyme assays (CYPs, kinases, phosphatases, proteases, HDACs) used recombinant protein and specific substrates (fluorescence mostly, some colorimetric and radioactive) and inhibitors, followed by a biochemical separation of substrate and product. All assays for the biochemical HTS were initially run in duplicate at a single concentration (10 uM for CYP450 assays and 25 uM for all others). […] Each assay was run with positive and negative controls, and concurrent controls on every plate. The follow-up (secondary) screen tested active chemical-pairs in concentration series, as well as a few additional assays not tested in the primary screen, some selected negative inactives, and several cases re-run in the concentration series for confirmatory purposes.

AC50, active:
Clc1cc(Cl)c2c(c1)N=C1CCCCCN1C2 5.33 µM
COc1cccc([C@H](O)C2CCN(CCc3ccc(F)cc3)CC2)c1OC 1.85 µM
CCN(CC)C(=O)c1cc(S(=O)(=O)Cc2ccccc2)c(N2CCC(c3ccccc3)CC2)cc1N(CC)CCN(C)C 7.81 µM
O=C1c2ccccc2C(=O)N1CCc1noc(-c2ccc(CN3CCCCCC3)s2)n1 3.3 µM
CCOC(=O)O[C@H](C)OC(=O)c1ccc2c(c1)cc(C(=O)NC1CCN(C(C)C)CC1)n2Cc1cc(-c2ccc(Cl)s2)on1 15.4 µM
CN(C)C(=O)C1(N2CCCCC2)CCN(CC[C@@]2(c3ccc(Cl)c(Cl)c3)CN(C(=O)c3ccccc3)CCO2)CC1 8.86 µM
COc1ccc2cc(S(=O)(=O)N[C@H](CC(=O)N[C@H](Cc3ccc(CN4[C@H](C)CCC[C@@H]4C)cc3)C(=O)N(C)C(C)C)c3ccc4c(c3)OCO4)ccc2c1 11.1 µM
CN(C)c1ccc(C(=C2C=CC(=[N+](C)C)C=C2)c2ccc(N(C)C)cc2)cc1 9.73 µM
NCc1cccc(C2CCN(C(=O)c3ccc(C#Cc4ccccc4F)o3)CC2)c1 13.3 µM
COc1cc(C(=O)NC2CCN(C)CC2)ccc1Nc1ncc2c(n1)N(C1CCCC1)CC(F)(F)C(=O)N2C 18.8 µM
CCCCCCCCCCCC[N+](C)(C)C 37.3 µM
O=c1[nH]sc2ccccc12 37.4 µM
CCN(Cc1cccnc1)C(=O)c1cccc(Cl)c1[C@]1(C)C(=O)N(Cc2ccc(OC)cc2OC)c2ccc(Cl)cc21 4.68 µM
Cc1occc1C(=O)Nc1ccc(C(=O)N2CCC(F)(F)/C(=C\C(=O)N3CCC(N4CCCCC4)CC3)c3ccccc32)cc1 1.25 µM
c1ccc(C[n+]2cccc3ccccc32)cc1 12.2 µM

outcome, inactive:
O=C1CCC(C2CCCCC2)CC1
